Experimental findings from ChEMBL document CHEMBL3433997, “St. Jude Leishmania screening dataset” (2016) are described below.

The assay concerns the target Glucose transporter (Leishmania mexicana) (UniProt O61059). Kind of assay: ST_JUDE_LEISH: Cytotoxicity at 2uM final concentration against transgenic Leishmania Mexicana promastigotes LmGT2 that are glucose transport deficient and complemented with the L. Mexicana glucose transporter 2. Activity is measured by DNA content using SYBR green in vitro. Type of assay: functional.
In the case of `COc1ccccc1C1CCN(CCN2CCC(NC(=O)c3ccc(-c4ccc(C#N)cc4)cc3)CC2)CC1`, the inhibition (usually the drop in the measured response relative to a control, in per cent) was determined as 1.89%.

Turning to `O=C(c1ccco1)N1CCN(c2ccc([N+](=O)[O-])c(NC3CC3)c2)CC1`, the inhibition is -1.35%.

`CCOc1ccc(Cc2c(C)nc3nc(N)nc(N)c3c2C)cc1`: the inhibition came to 26%. `CC(c1cccc(S(=O)(=O)NCc2cccc(C(F)(F)F)c2)c1)N1CCC(N2CCCCC2)CC1` (stereo not given): the inhibition worked out at 7.91%. As to `CC(Oc1c(C2CCN(CCCCNC(=O)c3ccc(-c4ccc(C#N)cc4)cc3)CC2)ccc2c1CCCC2)C(N)=O` (stereo not given), the inhibition was found to be 0.3%.

With `NC1CCN(Cc2cccc(-c3cccc(-c4nc5ccccc5[nH]4)c3)c2)C1` (stereo not given), the inhibition worked out at 1.15%. Consider `O=C(Cn1c(SCc2cccc(F)c2F)cc(=O)c2ccccc21)N(CCN1CCCCC1)Cc1ccc(-c2ccc(C(F)(F)F)cc2)cc1`, for which the inhibition is -1.85%.

Take `COc1ccc(Cl)cc1N1CCN(CCCNC(=O)c2ccc(-c3nc4cnccc4[nH]3)c(Br)c2)CC1`: the inhibition is -0.85%. Regarding `CN1CCN(CC(O)CNC(=O)Nc2ccc(Cl)cc2)CC1` (stereo not given), the inhibition was 2.94%. In the case of `COc1ccc2c(NN=Cc3ccccn3)ccnc2c1`, the inhibition came to 11.3%.
